According to PubChem BioAssay (Tox21):
Inconclusive results are not listed. Where a call stands in place of a potency, no number is given. A number with no mark means an inactive call. Activity calls are given as the source filed them. Calls follow the shape of the dose curve; as a rule, active = well fitted cell-killing curve with a large enough effect in the repeat runs; inconclusive = weak or mixed curves, or effect the other way; inactive = flat fitted curve, though single readings scatter.

Columns and labels:
[1] = cAMP Responsive Elements (CRE) small molecule antagonists, cell-based qHTS assay: qHTS cell viability counter screen (AID 2060913); also: nearly all actives have a fitted effect of over 40% in size
Outline: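 HEK293T CRE-bla, 2,000 cells/well, 18 h preincubation; cpd in DMSO + NKH477 0.25 uM final, 3 h 37 C/5% CO2; LiveBLAzer 2 h RT, then CellTiter-Glo 30 min RT, luminescence.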

[2] = cAMP Responsive Elements (CRE) small molecule agonists, cell-based qHTS assay: qHTS cell viability counter screen (AID 2060914); also: nearly all actives have a fitted effect of over 50% in size
Outline: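 CRE-bla HEK293T cells in 10% dialyzed FBS medium were exposed to compounds for 3 h at 37C after 18 h plating. CellTiter-Glo was then added in the same wells, and luminescence was read after 30 min at room temperature.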

For CC(=O)CC(N)=O, which Potency [1] is on record?
The Potency was “inactive”.

And the Potency [2]?
Its Potency is “inactive”.

What does the source list for COC(=O)CCCCC(CCSS/C(CCO)=C(\C)N(C=O)Cc1cnc(C)nc1N)SC(C)=O (configuration not stated)?
Potency [1]: inactive; Potency [2]: inactive

Which Potency [1] does the source give for CCN(CC)C(=S)SSC(=S)N(CC)CC here?
Its Potency is “inactive”.

What about the Potency [2] of the same compound?
The Potency was “inactive”.

Which Potency [1] does the source give for CCCC(=O)OC[C@@H](OC(=O)CCC)[C@@H](OC(=O)CCC)[C@H](Cn1c2nc(=O)[nH]c(=O)c-2nc2cc(C)c(C)cc21)OC(=O)CCC here?
The Potency was “inactive”.

And the Potency [2]?
The Potency was “inactive”.

For O=Nc1ccc(NO)cc1, which Potency [1] is on record?
The Potency was “inactive”.

What about the Potency [2] of the same compound?
Its Potency is “inactive”.

What does the source list for CCN(CCC#N)c1ccc(N=Nc2ccc([N+](=O)[O-])cc2)cc1?
Potency [1]: inactive; Potency [2]: inactive

For C=C(C)C(N)=O, which Potency [1] is on record?
Its Potency is “inactive”.

What about the Potency [2] of the same compound?
The Potency was “inactive”.

For NC(=O)N[C@@H](CCC(=O)O)C(=O)O, which Potency [1] is on record?
The Potency was “inactive”.

What about the Potency [2] of the same compound?
Its Potency is “inactive”.

What does the source list for CC1(C)CCC(C)(C)c2cc(NC(=O)c3ccc(C(=O)O)cc3)ccc21?
Potency [1]: inactive; Potency [2]: inactive

For CCOc1ccc(NC(N)=O)cc1, which Potency [1] is on record?
The Potency was “inactive”.

And the Potency [2]?
The Potency was “inactive”.

For COC(=O)c1cc(C(=O)OC)cc(S(=O)(=O)O)c1, which Potency [1] is on record?
The Potency was “inactive”.

What about the Potency [2] of the same compound?
Its Potency is “inactive”.

Which Potency [1] does the source give for CC1(C)SC(C)(C)SC(C)(C)S1 here?
Its Potency is “inactive”.

And the Potency [2]?
Its Potency is “inactive”.

Which results are given for CC(C)C[C@@H]1[C@H](c2ccccc2)OC(=O)N1CCCN1CCCCCC1?
Potency [1]: inactive; Potency [2]: inactive

Which Potency [1] does the source give for O=c1cc[nH]c(=S)[nH]1 here?
The Potency was “inactive”.

And the Potency [2]?
Its Potency is “inactive”.

For CCCCCCCCCC(=O)O, which Potency [1] is on record?
The Potency was “inactive”.

What about the Potency [2] of the same compound?
The Potency was “inactive”.

With CCOCCn1c(N2CCCN(C)CC2)nc2ccccc21 as the compound, how does the Potency [1] read?
Its Potency is “inactive”.

And the Potency [2]?
Its Potency is “inactive”.

For CCCCCCCCCOCC1CO1 (configuration not stated), which Potency [1] is on record?
Its Potency is “inactive”.

What about the Potency [2] of the same compound?
Its Potency is “inactive”.

With CC1(C)O[C@@H]2C[C@H]3[C@@H]4CCC5=CC(=O)CC[C@]5(C)[C@@]4(F)[C@@H](O)C[C@]3(C)[C@]2(C(=O)CCl)O1 as the compound, how does the Potency [1] read?
Its Potency is “inactive”.

And the Potency [2]?
The Potency was “inactive”.

Which Potency [1] does the source give for OC1CCCCCCCCCCC1 here?
The Potency was “inactive”.

And the Potency [2]?
The Potency was “inactive”.

What does the source list for C/C=C/C=C/CO?
Potency [1]: inactive; Potency [2]: inactive

What does the source list for ClCCl?
Potency [1]: inactive; Potency [2]: inactive

Which Potency [1] does the source give for Cc1ccccc1S(=O)(=O)O here?
Its Potency is “inactive”.

And the Potency [2]?
The Potency was “inactive”.

With O=C=Nc1ccc(Cc2ccc(N=C=O)cc2)cc1 as the compound, how does the Potency [1] read?
Its Potency is “inactive”.

What about the Potency [2] of the same compound?
The Potency was “inactive”.

What does the source list for CCO[Si](OCC)(OCC)OCC?
Potency [1]: inactive; Potency [2]: inactive

For C=CCn1cc[n+](C)c1, which Potency [1] is on record?
The Potency was “inactive”.

And the Potency [2]?
The Potency was “inactive”.

With NC1CCCCC1N (configuration not stated) as the compound, how does the Potency [1] read?
The Potency was “inactive”.

What about the Potency [2] of the same compound?
Its Potency is “inactive”.

For CCCCCCCCCCCCC(=O)O, which Potency [1] is on record?
The Potency was “inactive”.

What about the Potency [2] of the same compound?
Its Potency is “inactive”.

With CCCCCc1ccc(N)cc1 as the compound, how does the Potency [1] read?
The Potency was “inactive”.

And the Potency [2]?
The Potency was “inactive”.

Which Potency [1] does the source give for c1ccc(OCc2ccc(CCCN3CCOCC3)cc2)cc1 here?
Its Potency is “inactive”.

And the Potency [2]?
The Potency was “inactive”.

Which results are given for Nc1ccc(Oc2cccc(Oc3ccc(N)cc3)c2)cc1?
Potency [1]: inactive; Potency [2]: inactive

Which results are given for CCCCCCC(=O)c1ccccc1?
Potency [1]: inactive; Potency [2]: inactive

For Cc1cccc(Nc2ccccc2C(=O)O)c1C, which Potency [1] is on record?
The Potency was “inactive”.

And the Potency [2]?
The Potency was “inactive”.

With C[C@@H]1CN(c2c(F)c(F)c3c(=O)c(C(=O)O)cn(C4CC4)c3c2F)C[C@H](C)N1 as the compound, how does the viability change, negative = cytotoxic [1] read?
The viability change, negative = cytotoxic was -1.63% [at 18.9 µM].

What about the activity change, negative = cytotoxicity [2] of the same compound?
The activity change, negative = cytotoxicity was -12.9% [at 18.9 µM].

Which Potency [1] does the source give for O=c1[nH]cc(F)c(=O)[nH]1 here?
The Potency was “inactive”.

What about the Potency [2] of the same compound?
Its Potency is “inactive”.

Which results are given for Nc1ccc2c(c1)C(=O)c1ccccc1C2=O?
Potency [1]: inactive; Potency [2]: inactive

With CCCCCOC(=O)Nc1nc(=O)n([C@@H]2O[C@H](C)[C@@H](O)[C@H]2O)cc1F as the compound, how does the Potency [1] read?
Its Potency is “inactive”.

What about the Potency [2] of the same compound?
The Potency was “inactive”.

With COC(=O)c1ccc(C(=O)OC)cc1 as the compound, how does the Potency [1] read?
Its Potency is “inactive”.

What about the Potency [2] of the same compound?
The Potency was “inactive”.

For COc1ccc2cc(C=O)ccc2c1, which Potency [1] is on record?
The Potency was “inactive”.

What about the Potency [2] of the same compound?
Its Potency is “inactive”.

With Cc1c(NC(C)C)c(=O)n(-c2ccccc2)n1C as the compound, how does the Potency [1] read?
The Potency was “inactive”.

What about the Potency [2] of the same compound?
The Potency was “inactive”.

For OC1CCC(C2CCCCC2)CC1 (configuration not stated), which Potency [1] is on record?
Its Potency is “inactive”.

What about the Potency [2] of the same compound?
The Potency was “inactive”.

Which Potency [1] does the source give for CCNC(=O)NCCCOc1cccc(CN2CCCCC2)c1 here?
The Potency was “inactive”.

And the Potency [2]?
Its Potency is “inactive”.

Which results are given for Cn1cnc2c(F)c(Nc3ccc(Br)cc3Cl)c(C(=O)NOCCO)cc21?
Potency [1]: inactive; Potency [2]: inactive

Which results are given for O=C1c2ccccc2C(=O)c2c(Cl)cccc21?
Potency [1]: inactive; Potency [2]: inactive

Which results are given for CC1CCN(CCCC(=O)c2ccc(F)cc2)CC1?
Potency [1]: inactive; Potency [2]: inactive

Which Potency [1] does the source give for NC(=O)c1ncn([C@@H]2O[C@H](CO)[C@@H](O)[C@H]2O)n1 here?
The Potency was “inactive”.

What about the Potency [2] of the same compound?
The Potency was “inactive”.

With O=C(O)CNc1ccccc1 as the compound, how does the Potency [1] read?
Its Potency is “inactive”.

And the Potency [2]?
Its Potency is “inactive”.

Which results are given for CCC(C(=O)NC(=O)NC(C)=O)c1ccccc1 (configuration not stated)?
Potency [1]: inactive; Potency [2]: inactive

With O=C(/C=C/c1ccc(O)c(O)c1)O[C@@H](C(=O)O)[C@@H](OC(=O)/C=C/c1ccc(O)c(O)c1)C(=O)O as the compound, how does the Potency [1] read?
The Potency was “inactive”.

And the Potency [2]?
The Potency was “inactive”.

Which Potency [1] does the source give for CC(=O)NNC(C)=O here?
The Potency was “inactive”.

And the Potency [2]?
Its Potency is “inactive”.

Which results are given for CC(=O)Oc1ccc(C(=C2CCCCC2)c2ccc(OC(C)=O)cc2)cc1?
Potency [1]: inactive; Potency [2]: inactive

Which Potency [1] does the source give for O=C(O)c1ccc(S(=O)(=O)O)cc1C(=O)O here?
Its Potency is “inactive”.

And the Potency [2]?
The Potency was “inactive”.
